“And” between values parts separate entries of the source, which are not always exact repeats. Identical values can stand only once. Results filed as inconclusive are left out. The source holds several records for some structures; these can differ, active in one and inactive in another. The source made the active and inactive calls. Unless noted, the call rests on the fitted dose curve; in most records, active means well fitted curve in the direction sought with a large enough effect; inconclusive means small, poorly fitted or top-dose-only effect, or another doubt; inactive means no such curve, though single readings can be large; an effect the other way counts as inactive or inconclusive.
Experiments:
CASKI = assay: Primary qHTS to identify gynecologic anti-cancer compounds using libraries of approved drugs and bioactive compounds (AID 1345084); settings: Gynecologic cancer cell panel viability, ATPlite luminescence, 48 h; series mostly up to 57.5 µM; further: nearly all actives have a fitted effect of over 55% in size; further: potency means the concentration at half of the fitted maximal effect
Outline: (§1)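 Cells, 1,000 per well, plated 16 h, then exposed 48 h at 37 C to compounds. Viability by ATPlite luminescence after 15 min at room temperature.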

Es-2 = assay: as above; settings: Gynecologic cancer cell panel viability, ATPlite luminescence, 48 h; series mostly up to 57.5 µM
Outline: as §1

HeLa = assay: as above; settings: Gynecologic cancer cell panel viability, ATPlite luminescence, 48 h; series mostly up to 57.5 µM
Outline: as §1

Hek293T = assay: as above; settings: Gynecologic cancer cell panel viability, ATPlite luminescence, 48 h, control line for the selectivity index; series mostly up to 57.5 µM
Outline: as §1

JEG-3 = assay: as above; settings: Gynecologic cancer cell panel viability, ATPlite luminescence, 48 h; series mostly up to 57.5 µM
Outline: as §1

OV90 = assay: as above; settings: Gynecologic cancer cell panel viability, ATPlite luminescence, 48 h; series mostly up to 57.5 µM
Outline: as §1

PA-1 = assay: as above; settings: Gynecologic cancer cell panel viability, ATPlite luminescence, 48 h; series mostly up to 57.5 µM
Outline: as §1

Tov-21-G = assay: as above; settings: Gynecologic cancer cell panel viability, ATPlite luminescence, 48 h; series mostly up to 57.5 µM
Outline: as §1

Tov112D = assay: as above; settings: Gynecologic cancer cell panel viability, ATPlite luminescence, 48 h; series mostly up to 57.5 µM
Outline: as §1

[1] = Drug repurposing screens with cells derived from glioblastoma tumor samples (AID 1345199); settings: GBM patient neurospheres viability, ATP luminescence, 48 h; further: nearly all actives have a fitted effect of over 40% in size; further: potency means the concentration at half of the fitted maximal effect; on activity, negative = cell killing: on the % scale 0 is the no-effect control and ±100 the full control effect
Outline: (§2)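 Primary testing used CD133+ neurospheres from four GBM patients, seven concentrations, 48 h exposure and ATP-based viability; confirmation added three slower-growing patient lines.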

astro = assay: as above; settings: viability, ATP luminescence, 48 h; series mostly up to 45.9 µM
Outline: as §2

SKOV3 = assay: Primary qHTS to identify gynecologic anti-cancer compounds using libraries of approved drugs and bioactive compounds (AID 1345084); settings: Gynecologic cancer cell panel viability, ATPlite luminescence, 48 h; series mostly up to 57.5 µM; further: nearly all actives have a fitted effect of over 55% in size; further: potency means the concentration at half of the fitted maximal effect
Outline: as §1

[2] = molecular target: Nuclear receptor subfamily 1 group I member 2 (Rattus norvegicus) (UniProt Q9R1A7); assay: qHTS assay for small molecule activators of the rat pregnane X receptor (rPXR) signaling pathway (AID 651751; call rule not given here; further: 0% is about no effect); settings: rPXR reporter cells, luciferase (One-Glo), 24 h
[3] = at 46.1 µM (top of the series), tumour line C

Chain of Nuclear receptor subfamily 1 group I member 2 (Rattus norvegicus) (Q9R1A7 whole entry, looked up): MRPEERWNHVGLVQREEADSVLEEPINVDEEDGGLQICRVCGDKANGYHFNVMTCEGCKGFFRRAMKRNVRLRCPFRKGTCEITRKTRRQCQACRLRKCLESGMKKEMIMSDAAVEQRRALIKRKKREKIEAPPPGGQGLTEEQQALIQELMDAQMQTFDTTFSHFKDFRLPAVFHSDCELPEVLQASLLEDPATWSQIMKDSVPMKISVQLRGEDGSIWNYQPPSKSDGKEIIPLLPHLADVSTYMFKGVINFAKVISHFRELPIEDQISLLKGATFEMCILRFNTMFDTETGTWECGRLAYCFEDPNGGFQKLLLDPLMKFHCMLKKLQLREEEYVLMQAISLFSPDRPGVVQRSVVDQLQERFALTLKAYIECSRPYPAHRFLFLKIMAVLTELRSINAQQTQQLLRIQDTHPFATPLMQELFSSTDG

CN(N=O)C(=O)N[C@@H]1[C@@H](O)[C@H](O)[C@@H](CO)O[C@@H]1O
inactive: Potency (CASKI) | Potency (Es-2) | Potency (HeLa) | Potency (Hek293T) | Potency (JEG-3) | Potency (OV90) | Potency (PA-1) | Potency (Tov-21-G) | Potency (Tov112D) | activity, negative = cell killing ([1]; at 20 µM (top of the series), tumour line C) -1.98% | activity, negative = cell killing ([1]; at 21.2 µM (top of the series), tumour line B) -12% | activity, negative = cell killing ([1]; at 21.2 µM (top of the series), tumour line D) 1.48% | activity, negative = cell killing ([1]; at 21.3 µM (top of the series), tumour line A) -15.9% | Potency (astro)

Cc1c(O)cccc1C(=O)N[C@@H](CSc1ccccc1)[C@H](O)CN1C[C@H]2CCCC[C@H]2C[C@H]1C(=O)NC(C)(C)C
active: Potency ([1]; tumour line A) 6.31 µM | Potency ([1]; tumour line B) 11.2 µM | Potency ([1]; tumour line D) 20 µM | Potency (astro) 35.5 µM
inactive: Potency (CASKI) | Potency (Es-2) | Potency (HeLa) | Potency (Hek293T) | Potency (JEG-3) | Potency (OV90) | Potency (PA-1) | Potency (Tov-21-G) | Potency (Tov112D) | activity, negative = cell killing [1, 3] 0.268%

COc1ccc2cc1Oc1ccc(cc1)C[C@H]1c3c(cc4c(c3Oc3cc5c(cc3OC)CCN(C)[C@@H]5C2)OCO4)CCN1C
active: Potency (PA-1) 28.2 µM
10 µM (active) and inactive: Potency (OV90)
inactive: Potency (CASKI) | Potency (Es-2) | Potency (HeLa) | Potency (Hek293T) | Potency (JEG-3) | Potency (Tov-21-G) | Potency (Tov112D)

Nc1ccc(S(=O)(=O)Nc2ccc(Cl)nn2)cc1
inactive: Potency (CASKI) | Potency (Es-2) | Potency (HeLa) | Potency (Hek293T) | Potency (JEG-3) | Potency (OV90) | Potency (PA-1) | Potency (SKOV3) | Potency (Tov-21-G) | Potency (Tov112D) | Potency (astro)

CCCc1c(OCCCCc2nn[nH]n2)ccc(C(C)=O)c1O
active: Potency (astro) 25.1 µM
inactive: Potency (CASKI) | Potency (Es-2) | Potency (HeLa) | Potency (Hek293T) | Potency (JEG-3) | Potency (OV90) | Potency (PA-1) | Potency (SKOV3) | Potency (Tov-21-G) | Potency (Tov112D) | max response [2] -2.11%

N[C@H](C(=O)O)c1ccc(O)cc1
inactive: Potency (CASKI) | Potency (Es-2) | Potency (HeLa) | Potency (Hek293T) | Potency (JEG-3) | Potency (OV90) | Potency (PA-1) | Potency (SKOV3) | Potency (Tov-21-G) | Potency (Tov112D) | Potency (astro)

COc1ccc(S(=O)(=O)Nc2nnc(CC(C)C)s2)cc1
inactive: Potency (CASKI) | Potency (Es-2) | Potency (HeLa) | Potency (Hek293T) | Potency (JEG-3) | Potency (OV90) | Potency (PA-1) | Potency (Tov-21-G) | Potency (Tov112D) | activity, negative = cell killing ([1]; at 45.9 µM (top of the series), tumour line B) -4.51% and -11.1% | activity, negative = cell killing ([1]; at 45.9 µM (top of the series), tumour line D) -10.6% and 2.66% | activity, negative = cell killing ([1]; at 46 µM (top of the series), tumour line A) -18% | activity, negative = cell killing [1, 3] -23.9% | Potency (astro)

From PubChem BioAssay (NCATS)
